# A selection: hits, their analogues and other compounds. The true share with any hit is near 19%.
# TDP1 cell CPT – DT40-hTDP1 cell growth loss with CPT; AID 686979; chicken DT40 Tdp1-/-;hTDP1 cells + 20 nM CPT, ATP luminescence, 48 h; Potency, µM (series often up to 46.2 µM), for the others: top-dose activity change, negative = growth inhibition, usual class: inhibitors; actives 12% (n = 420,000); further: nearly all actives have a fitted effect of over 55% in size
#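 Cell growth measured by CellTiter-Glo luminescence after a minimum 48 h, 37 C compound exposure with 20 nM CPT in Tdp1-knockout DT40 cells stably expressing hTDP1, seeded 400/well; qHTS titration format.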
# DT40 TDP1 no CPT – qHTS for Inhibitors of human tyrosyl-DNA phosphodiesterase 1 (TDP1): qHTS in cells in absence of CPT. DT40 Tdp1-/- hTDP1 cells, no CPT, ATP luminescence, 48 h. Potency, µM (series often up to 46.2 µM), for inactives: at the highest dose activity change, negative = growth inhibition, usual class: inhibitors. actives 15% (n = 420,000). AID 686978, 2013; further: nearly all actives have a fitted effect of over 55% in size
#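 A cellular qHTS used chicken DT40 cells lacking endogenous Tdp1 but carrying stably transfected human TDP1. Compounds were applied without camptothecin, and cell growth kinetics were judged by ATP-dependent luminescence after ≥48 hr.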
# HT1080-NT tox – kills 2HG-producing HT-1080-NT fibrosarcoma cells; HT-1080-NT fibrosarcoma viability, CellTiter-Glo ATP luminescence, 48 h; actives 1.6% (n = 360,000); AID 686970; Potency, µM (titrated, usually from 46.1 µM), for inactives: at the top dose activity, negative = less viability, actives largely listed as cytotoxic;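 further: NT is the 2HG producing partner of a matched IDH1 knockdown line; 0% = DMSO-treated cells and -100% = media-only wells without cells; nearly all actives have a fitted effect of over 55% in size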
#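 A 48-hour cytotoxicity screen used HT-1080-NT cells plated 2 hours before compound delivery. ATP-based CellTiter-Glo luminescence measured viability, normalized to DMSO and no-cell controls.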
# KB-V1 cytotox – KB-V1 MDR subline cytotoxicity; AID 1347076; Potency, µM (doses to about 46.1 µM), most hits filed as cytotoxic; actives 3.4% (n = 400,000); KB-V1 MDR cells viability, CellTiter-Glo, 72 h; further: nearly all actives have a fitted effect of over 60% in size
#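 KB-V1 cells (P-gp-expressing MDR subline of KB-3-1) in phenol-red-free DMEM with 10% FBS were exposed to library compounds over a concentration series for 72 h at 37 degrees C. Viability read by CellTiter-Glo luminescence; concentration-effect curves fitted after normalization.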
# KB-3-1 tox – kills parental KB-3-1 adenocarcinoma cells | AID 1347075 | Potency, µM (highest dose often 46.1 µM), hits mostly cytotoxic | KB-3-1 viability, CellTiter-Glo ATP luminescence, 72 h | actives 1.4% (n = 400,000); further: nearly all actives have a fitted effect of over 60% in size
#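 72 h, 37 °C compound treatment of KB-3-1 parental cells; CellTiter-Glo added, 10 min, luminescence read. Data corrected against DMSO-only plates and normalized before curve fitting.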
# HT1080 IDH1KD tx – toxicity to HT-1080 IDH1 knockdown cells (counter line); AID 686971; Potency, µM (titrated, usually from 46.1 µM), without a hit: at the highest dose activity, negative = toxicity, most hits filed as cytotoxic; actives 2% (n = 360,000); HT-1080 IDH1 knockdown viability, ATP luminescence, 48 h;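 further: 0% = DMSO wells and -100% = cell-free medium wells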
#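 HT-1080-IDH1KD cells (IDH1 knocked down), 750/well in RPMI with 5% FBS, treated with compound 48 h at 37 degrees C. Viability by CellTiter-Glo luminescence, normalised to DMSO and no-cell wells; concentration-response curves classed.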
# Starred values were filed as active, the others as inactive; i = inactive; ? = inconclusive; / = no result shown; [ ] = remark or other dose. The call rests on the fitted dose curve; in most records, active means well fitted curve in the direction sought with a large enough effect; inconclusive means small, poorly fitted or top-dose-only effect, or another doubt; inactive means no such curve, though single readings can be large; an effect the other way counts as inactive or inconclusive. Unless noted, on the % scale 0 is the no-effect control and ±100 the full control effect; potency means the concentration at half of the fitted maximal effect.
SMILES,TDP1 cell CPT,DT40 TDP1 no CPT,HT1080-NT tox,KB-V1 cytotox,KB-3-1 tox,HT1080 IDH1KD tx
O=C(N/N=C\c1ccc(Cl)cc1)C1=NOC2COC3(CCN(c4ccc([N+](=O)[O-])cc4)CC3)OCC12 (stereo not given),10µM*,6.5µM*,-24%,?,?,0%
COc1ccc(Cn2cc(C(=O)c3ccccc3)c(=O)c3cc(OC)ccc32)cc1,3%,-10%,-11%,i,i,-14%
Cc1c(CCOC(=O)c2ccccc2)sc[n+]1Cc1ccccc1,16µM*,23µM*,-17%,i,i,-1%
COc1cccc(NC(=O)CSC2=Nc3ccccc3C3=NC(CCC(=O)NC4CCCCC4)C(=O)N23)c1 (stereo not given),?,?,/,i,i,/
Cc1cccc(C)c1NC(=O)CN1C(=O)S/C(=C\c2cccn2C)C1=O,-24%,-21%,9%,i,i,7%
COc1ccccc1C(=O)CC(=O)C(=O)Nc1cccc([N+](=O)[O-])c1C,16µM*,12µM*,?,?,i,?
CC1=C(C(=O)OCC(C)C)C(c2ccccc2Cl)NC(=O)N1C (stereo not given),8.2µM*,13µM*,-3%,i,i,-12%
O=S(=O)(c1ccccc1)c1nc(-c2cccc(Cl)c2)oc1N1CCOCC1,?,18µM*,-3%,i,i,-5%
CCOc1ccc2c(c1)c1nnc(SCC(=O)N3CCC(C)CC3)nc1n2C,?,?,0%,?,i,5%
COC(=O)CN1C(=S)N(c2ccc(Cl)cc2)C(=O)C1CC(=O)Nc1ccc(Cl)cc1 (stereo not given),-22%,?,?,i,i,?
CCOC(=O)c1c(NC(=O)Cc2ccccc2)sc2c1CC(C)(C)NC2(C)C,?,?,-22%,i,i,-11%
COc1ccc(/C=C\c2nc(=O)c3ccccc3o2)cc1,?,7.3µM*,-1%,i,i,-2%
NNC(=O)c1cc(Cl)ccc1Cl,0%,9%,-1%,?,i,-4%
Cc1ccc(NC(=O)CN2CCCCCC2)cc1[N+](=O)[O-],1%,-12%,11%,i,i,14%
COc1cccc(OCC(O)CN2CCN(CCN3C(=O)c4cccc5cccc(c45)C3=O)CC2)c1 (stereo not given),?,18µM*,-28%,?,i,?
C[C@@H](OC(=O)c1[nH]cnc1C(=O)N1CCN(C(=O)OC(C)(C)C)CC1)c1ccccc1,?,-18%,9%,i,i,9%
COc1cccc(-c2nc(CS(=O)(=O)CC(=O)NCc3cccc(Cl)c3)c(C)o2)c1,2%,-17%,/,i,i,/
O=C1NC[C@H](CCCCN2C[C@H](Cc3ccccc3)N(CC3CCCCC3)C(=O)C2=O)N(CC2CCCCC2)C1=O,?,29µM*,13%,i,i,?
COc1ccc(NC(=O)NCCCN2CCC(Cc3ccccc3)CC2)cc1,?,?,?,?,i,-1%
COc1ccc(S(=O)(=O)Nc2ccc3c(c2)sc(=O)n3C)cc1Cl,23µM*,18µM*,/,/,/,/
O=S(=O)(NCC1(N2CCOCC2)CCCCC1)c1ccc(F)c(F)c1F,10µM*,?,2%,i,i,2%
CC(C)(C)c1cc(C(=O)O)n(Cc2ccc(Cl)cc2Cl)n1,15µM*,-13%,-1%,i,i,-8%
Cc1cc(C)cc(NC(=O)CN(c2cccc(C)c2C)S(=O)(=O)c2ccccc2)c1,16µM*,21µM*,/,i,i,/
CCOC(=O)N1CCN(C(=O)CSc2nnc(-c3cc(OC)cc(OC)c3)o2)CC1,-7%,?,3%,?,i,-7%[9.24 µM]
O=C(Nc1ccc(-c2cn3ccccc3n2)cc1)c1ccc(Cl)cc1,23µM*,9.2µM*,20%,i,i,17%
SMILES,TDP1 cell CPT,DT40 TDP1 no CPT,HT1080-NT tox,KB-V1 cytotox,KB-3-1 tox,HT1080 IDH1KD tx
Cc1cc(NC(=S)N(CCN2CCOCC2)Cc2ccccc2F)ccc1Cl,?,18µM*,-18%,?,i,1%
CCOc1ccccc1C(=O)N[C@H](C(=O)OCc1cc(=O)oc2cc(C)ccc12)C(C)C,6.5µM*,16µM*,-19%,3.3µM*,i,-23%
O=C(Cn1ccn(-c2cccc(Cl)c2)c(=O)c1=O)NCCc1ccccc1,1%,0%,/,/,/,/
CC(C)Oc1ccc(C(=O)Nc2cccc(S(=O)(=O)N3CCCC3)c2)cc1,29µM*,21µM*,0%,?,?,-14%
COc1ccc(C2SCC(=O)N2CCc2ccc(OC)c(OC)c2)cc1 (stereo not given),7.3µM*,5.2µM*,?,?,?,18µM*
Cc1ccc(NC(=O)c2cc3ccccc3o2)cc1S(=O)(=O)N(C)C,29µM*,?,?,?,i,13%
O=C(CCC(=O)c1ccc(Cl)s1)Nc1ncccc1O,-23%,17%,0%,i,i,2%
CCOc1ccc(CCNC(=O)COC(=O)Cn2nc(C)c([N+](=O)[O-])c2C)cc1OCC,-6%,4%,-8%,i,i,-8%
COc1cccc(/C(O)=C2\C(=O)C(=O)N(c3ccccn3)C2c2cccc(OC)c2OC)c1 (stereo not given),-5%,-9%,1%,23µM*,i,1%
COc1ccc(NC(=O)N2CC3(CCN(C(=O)c4csnn4)CC3)C2)cc1,4%,-4%,/,/,/,/

# Compound activity from PubChem BioAssay.
